Reference: PubChem BioAssay (NCATS)
Results filed as inconclusive are left out. Values without a mark were called inactive. The source made the active and inactive calls. Calls come from the whole dose curve; as a rule, active = well fitted inhibition curve with a large enough effect; inconclusive = small, poorly fitted or top-dose-only effect; inactive = no such curve, though single readings can be large or run the other way.

Each compound was assayed against Cytochrome P450 2D6 (Homo sapiens) (UniProt P10635) (assay: qHTS Assay for Inhibitors and Substrates of Cytochrome P450 2D6 (AID 891; note: nearly all actives have a fitted effect of over 60% in size)). Settings: recombinant CYP2D6, luciferin-ME EGE luminescence; series mostly up to 57.1 µM; activity change, negative = inhibition: at the top concentration.
Sequence of Cytochrome P450 2D6 (Homo sapiens) (P10635 whole entry, looked up): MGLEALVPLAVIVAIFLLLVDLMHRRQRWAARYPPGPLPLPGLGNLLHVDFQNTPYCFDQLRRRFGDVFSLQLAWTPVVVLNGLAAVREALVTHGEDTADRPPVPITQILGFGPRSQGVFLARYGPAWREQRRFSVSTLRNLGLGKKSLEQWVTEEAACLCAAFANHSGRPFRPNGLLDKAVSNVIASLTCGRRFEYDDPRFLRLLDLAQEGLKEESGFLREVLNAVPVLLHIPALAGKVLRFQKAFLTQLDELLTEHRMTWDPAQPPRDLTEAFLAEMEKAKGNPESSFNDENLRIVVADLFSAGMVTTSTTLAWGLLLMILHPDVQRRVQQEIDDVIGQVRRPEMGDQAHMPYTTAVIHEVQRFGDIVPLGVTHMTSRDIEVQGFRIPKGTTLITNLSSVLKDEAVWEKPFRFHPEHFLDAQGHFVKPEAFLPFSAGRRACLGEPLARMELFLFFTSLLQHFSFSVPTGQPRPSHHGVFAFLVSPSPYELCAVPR
Description: NIH Molecular Libraries Screening Centers Network [MLSCN]
NIH Chemical Genomics Center [NCGC]
The P450 gene superfamily is involved in the metabolism and clearance of xenobiotics. This assay used human CYP2D6 to measure the demethylation of ethylene glycol ester of luciferin 6' methyl ether (Luciferin-ME EGE; […]) to luciferin. The luciferin is then measured by luminescence after the addition of a luciferase detection reagent. Luciferin-ME EGE concentration in the assay was equal to its Km for CYP2D6. Inhibitors and some substrates limit the production of luciferin, and decrease measured luminescence.
NCGC Assay Protocol Summary:
Two uL of enzyme and substrate mix (final concentrations: 5nM CYP2D6, 30uM Luciferin-ME EGE, 100mM KPO4) were dispensed into a white, solid bottom 1536-well microtiter plate. 23nL of compound was transferred by a pin tool. The plate was incubated at room temperature for 10 min. Two uL of an NADPH regeneration solution (Promega supplied reagent) was dispensed and the reaction was allowed to continue for 60 min at room temperature. Then the reaction was stopped by reconstituted luciferin detection buffer. After another 20 min of incubation the plate was read on the ViewLux (Perkin Elmer) at 60 sec exposure and 2x2 binning. This protocol was carried out with Promega-Glo reagents and further information can be found at http://www.promega.com/tbs/tb325/tb325.pdf. Data were normalized to the to AC100 inhibition (1.43 uM quinidine).
Keywords: P450, CYP2D6, Luciferase, MLSMR, MLSCN, NIH Roadmap, qHTS, NCGC
% is set by controls: 0 for no effect and ±100 for the full control effect; potency is the fitted concentration of half-maximal effect.

| Structure (SMILES) | Potency | activity change, negative = inhibition [%] |
| --- | --- | --- |
| CCCC[C@H]1C[C@@H]1[C@@H]1N(P(=O)(c2ccccc2)c2ccccc2)[C@](CO)(c2ccccc2)CC12CC2 | 2.51 µM (active) |  |
| CC(C)C[C@@H](CC(=O)N[C@H](CC(=O)N[C@@H]1CCNC[C@H]1C(=O)N[C@H](CC(=O)N[C@@H](CCC(=O)O)CC(=O)O)Cc1c[nH]c2ccccc12)C(C)C)NC(=O)[C@@H]1CCCC[C@H]1N |  | 11.1 |
| C=C1CC[C@@H]2O[C@]2(C)CC[C@@H]2[C@H]1CC2(C)C |  | -17.1 |
| CC(C)C[C@@H](CC(=O)N[C@@H](CCC(=O)O)CC(=O)O)NC(=O)[C@@H]1CNCC[C@H]1NC(=O)C[C@@H](NC(=O)C[C@H](Cc1ccccc1)NC(=O)[C@@H]1CCCC[C@H]1N)C(C)C |  | -7.2 |
| C=C(CO)[C@H]1Cc2c(ccc3c(=O)c4c(oc23)COc2cc(OC)c(OC)cc2-4)O1 |  | 3.16 |
| CC1(C)CCC[C@@]2(C)[C@@H]1CC[C@]1(C)OC(=O)C[C@@H]21 |  | -14.4 |
| C=C[C@@]1(C)C=C2CC[C@@H]3[C@](C)(CCC[C@@]3(C)C(=O)O)[C@H]2CC1 |  | -8.05 |
| CCCN(CCc1ccccc1)[C@H]1CCc2c(O)cccc2C1 | 0.501 µM (active) |  |
| CC(=O)Oc1ccc(/C=C\C(=O)C[C@@H]2O[C@@H](Oc3cc(OC(C)=O)c4c(c3)O[C@@H](c3ccc(OC(C)=O)cc3)CC4=O)[C@H](OC(C)=O)[C@H](OC(C)=O)[C@@H]2OC(C)=O)cc1 |  | 7.12 |
| CC(C)C[C@@H](CC(=O)N[C@@H](CCC(=O)O)CC(=O)O)NC(=O)[C@@H]1CCCC[C@H]1NC(=O)C[C@@H](NC(=O)C[C@H](CO)NC(=O)[C@@H]1CNCC[C@H]1N)C(C)C |  | -3.01 |
| COc1ccccc1-c1cc(=O)c2cc(O)ccc2o1 |  | 6.01 |
| O=c1c(O)c(-c2ccc(O)c(O)c2)oc2c(OC[C@H]3O[C@@H](O)[C@@H](O)[C@H](O)[C@@H]3O)c(O)cc(O)c12 |  | 4.64 |
| OC[C@@H]1O[C@@H](n2cnc3c(NCc4ccco4)ncnc32)[C@H](O)[C@H]1O |  | -3.2 |
| CC[C@@H]1OC(=O)[C@@H](C)[C@H](O[C@@H]2C[C@@](C)(OC)[C@@H](O)[C@H](C)O2)[C@H](C)[C@H](O[C@@H]2O[C@@H](C)C[C@@H](N(C)C)[C@H]2O)[C@@](C)(O)C[C@H](C)C(=O)[C@@H](C)[C@H](O)[C@@]1(C)O |  | 5.99 |
| CC(=O)O[C@@H]1CC[C@]2(C)[C@H]3CC[C@]4(C)[C@H](C[C@H]5CCCC[C@@]54C(C)=O)[C@@H]3CC(=O)[C@@]2(O)C1 |  | -6.76 |
| CC(C)C1=CC2=CC[C@H]3[C@@](C)(CCC[C@]3(C)C(=O)O)[C@@H]2CC1 |  | 1.16 |
| NCCC[C@@H](CC(=O)N[C@@H]1CCNC[C@H]1C(=O)N[C@H](CC(=O)N[C@@H](CCC(=O)O)CC(=O)O)Cc1c[nH]c2ccccc12)NC(=O)C[C@H](CO)NC(=O)[C@@H]1CNCC[C@H]1N |  | -12.8 |
| CC(C)C[C@@H](CC(=O)N[C@@H](CCC(=O)O)CC(=O)O)NC(=O)[C@@H]1CCCC[C@H]1NC(=O)C[C@@H](NC(=O)C[C@H](CO)NC(=O)[C@@H]1CCCC[C@H]1N)C(C)C |  | 3.18 |
| O=c1cc(-c2ccc(O)c(O)c2)oc2cccc(O)c12 |  | -19.1 |
| Cc1c(C(=O)O)c(O)cc2c1C(=O)c1c(O)c([C@@H]3O[C@H](CO)[C@@H](O)[C@H](O)[C@@H]3O)c(O)c(O)c1C2=O |  | -19.5 |

| Structure (SMILES) | Potency | activity change, negative = inhibition [%] |
| --- | --- | --- |
| O=C(CCc1ccc(O)cc1)c1c(O)cc(O)cc1O[C@@H]1O[C@@H](CO)[C@@H](O)[C@@H](O)[C@H]1O |  | 0.951 |
| CC(C)C[C@@H](CC(=O)N[C@H](CC(=O)N[C@@H]1CCNC[C@H]1C(=O)N[C@H](CC(=O)N[C@@H](CCC(=O)O)CC(=O)O)Cc1c[nH]c2ccccc12)C(C)C)NC(=O)[C@@H]1CNCC[C@H]1N |  | -6.99 |
| COc1ccc(OC)c([C@H]2Nc3ccccc3NC3=C2C(=O)CC(C)(C)C3)c1Br |  | -0.571 |
| CC1(C)CC[C@]2(C(=O)O)CC[C@]3(C)C(=CC[C@@H]4[C@@]5(C)CC[C@H](O)C(C)(C)[C@@H]5CC[C@@]43C)[C@@H]2C1 |  | 0.0185 |
| COc1cc(-c2cc(=O)c3ccccc3o2)ccc1O | 31.6 µM (active) |  |
| COc1ccc([C@@H]2CC(=O)c3c(O)cc(O[C@@H]4O[C@@H](CO[C@@H]5O[C@@H](C)[C@@H](O)[C@@H](O)[C@H]5O)[C@@H](O)[C@@H](O)[C@H]4O)cc3O2)cc1O |  | 15.7 |
| CC(C)C[C@@H](CC(=O)N[C@@H](CCC(=O)O)CC(=O)O)NC(=O)[C@@H]1CNCC[C@H]1NC(=O)C[C@@H](NC(=O)C[C@H](Cc1ccccc1)NC(=O)[C@@H]1CNCC[C@H]1N)C(C)C |  | -8.14 |
| CC(C)C[C@@H](CC(=O)N[C@@H](CCC(=O)O)CC(=O)O)NC(=O)[C@@H]1CNCC[C@H]1NC(=O)C[C@@H](NC(=O)C[C@H](Cc1c[nH]c2ccccc12)NC(=O)[C@@H]1CNCC[C@H]1N)C(C)C |  | -6.82 |
| C[C@@H]1C[C@@]2(C)Oc3ccccc3[C@H]3OC[C@]1(COC(=O)Nc1ccccc1)[C@@H](C)[C@@H]32 |  | 10.5 |
| CCCCCC1=C2CNC(CC(C)C)(C(=O)OC)C=C2C(C)C1=O (stereo not given) | 5.01 µM (active) |  |
| CC1(NC[C@@H](O)COc2cccc3[nH]ccc23)CCC(C(C)(C)NC(=O)CBr)CC1 (stereo not given in full) | 1.26 µM (active) |  |
| NCCC[C@@H](CC(=O)N[C@@H]1CCNC[C@H]1C(=O)N[C@H](CC(=O)N[C@@H](CCC(=O)O)CC(=O)O)Cc1ccccc1)NC(=O)C[C@H](Cc1c[nH]c2ccccc12)NC(=O)[C@@H]1CNCC[C@H]1N |  | -19.5 |
| CC(C)[C@@H](CC(=O)N[C@@H]1CCCC[C@H]1C(=O)N[C@H](CC(=O)N[C@@H](CCC(=O)O)CC(=O)O)Cc1ccccc1)NC(=O)C[C@H](Cc1c[nH]c2ccccc12)NC(=O)[C@@H]1CNCC[C@H]1N |  | 7.46 |
| C/C(=C\CNc1ncnc2c1ncn2[C@@H]1O[C@@H](CO)[C@@H](O)[C@H]1O)CO |  | 3.61 |
| NCCC[C@@H](CC(=O)N[C@@H]1CCCC[C@H]1C(=O)N[C@H](CC(=O)N[C@@H](CCC(=O)O)CC(=O)O)Cc1c[nH]c2ccccc12)NC(=O)C[C@H](Cc1ccccc1)NC(=O)[C@@H]1CNCC[C@H]1N |  | -7.56 |
| CC(C)C[C@@H](CC(=O)N[C@H](CC(=O)N[C@@H]1CCCC[C@H]1C(=O)N[C@H](CC(=O)N[C@@H](CCC(=O)O)CC(=O)O)Cc1ccccc1)C(C)C)NC(=O)[C@@H]1CCCC[C@H]1N |  | -5.89 |
| CCC[C@@H]1C[C@@]1(CCC)C(NC(=O)c1ccco1)c1ccc(Cl)cc1 (stereo not given in full) | 3.98 µM (active) |  |
| CC(C)C[C@@H](CC(=O)N[C@@H](CCC(=O)O)CC(=O)O)NC(=O)[C@@H]1CCCC[C@H]1NC(=O)C[C@H](CCCN)NC(=O)C[C@H](CO)NC(=O)[C@@H]1CNCC[C@H]1N |  | -12 |
| CC(C)C[C@@H](CC(=O)N[C@@H](CCC(=O)O)CC(=O)O)NC(=O)[C@@H]1CCCC[C@H]1NC(=O)C[C@H](CCCN)NC(=O)C[C@H](Cc1ccccc1)NC(=O)[C@@H]1CCCC[C@H]1N |  | 1.8 |
| COc1ccc(-c2oc3cc(OC)c(OC(C)=O)c(OC)c3c(=O)c2OC)cc1OC(C)=O |  | -10.8 |
